This passage reports growth inhibition results from PubChem BioAssay (NCI).

Assay [1] in a line: NCI Yeast Anticancer Drug Screen. Data for the rad50 strain (AID 155).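 Also: 0% = growth of vehicle-only cultures of the same strain.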 The note with it: S. cerevisiae rad50 strain growth inhibition; at 50.0 µM; active compounds read high. A digest of the protocol: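 Vehicle-treated cultures provide the reference for the growth inhibition reported for compound-exposed, repair-deficient yeast.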
The nature of assay [2]: NCI Yeast Anticancer Drug Screen. Data for the mec2-1 strain (AID 157). The note with it: S. cerevisiae mec2-1 strain, at 50.0 µM, active compounds read high. A digest of the protocol:
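Readout is yeast growth inhibition, normalised to vehicle-treated controls, in the mec2-1 strain exposed to compound.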

Assay [3] can be described thus: NCI Yeast Anticancer Drug Screen. Data for the sgs1 mgt1 strain (AID 161).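 Also: 0% = growth of cultures given vehicle only.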 The note with it: S. cerevisiae sgs1 mgt1 strain, at 50.0 µM, active compounds read high. A digest of the protocol: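 Growth of a repair-deficient yeast mutant was monitored after compound treatment and expressed as inhibition relative to vehicle-treated cultures.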
Assay [4] can be described thus: NCI Yeast Anticancer Drug Screen. Data for the cln2 rad14 strain (AID 165).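 Also: 0% = growth equal to vehicle treated cultures.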 The note with it: S. cerevisiae cln2 rad14 strain, at 50.0 µM, active compounds read high. A digest of the protocol:
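Relative to vehicle controls, growth inhibition of compound-treated cln2 rad14 yeast was recorded.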

A short description of assay [5]: NCI Yeast Anticancer Drug Screen. Data for the bub3 strain (AID 167). To be noted: S. cerevisiae bub3 mutant strain, at 50.0 µM, active compounds read high. A digest of the protocol:
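Mutant yeast screening strain plus compound; vehicle-treated cultures serve as the 0% inhibition reference.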

Assay [6] in a line: NCI Yeast Anticancer Drug Screen. Data for the mlh1 rad18 strain (AID 175). The note with it: S. cerevisiae mlh1 rad18 strain growth inhibition; at 50.0 µM; active compounds read high. The method in brief: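 Test agents were incubated with a yeast strain of defined genotype (DNA damage repair defect). Inhibition of growth was derived by comparison with vehicle-exposed cultures.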

Compounds without any hit were thinned out: in the full panel of roughly 79,000, 15% have a hit. A number with no mark means an inactive call. Activity calls are given as the source filed them. Rule as the data show it: active = growth inhibition above about 70%; inactive = the rest.

Regarding `C=CCNC(=S)NNC(=S)NCC=C`, the growth inhibition in assay [1] is 9.55%; in assay [2], 34.1%; in assay [3], 10.4%; in assay [4] it was 3.6%; in assay [5] it was -16.4%; in assay [6] it was 22.2%.
Regarding `Cc1ccc(S(=O)(=O)ON2C(=O)c3cccc4cc([N+](=O)[O-])cc(c34)C2=O)cc1`, the growth inhibition in assay [1] is 35.1%; in assay [2], 45%; in assay [3], 39.4%; in assay [4] it was 17.4%; in assay [5], -12.2%; in assay [6] it was 8.65%.
On to `COc1ccc(/C=C2\N=C(c3cc(OC)c(OC)c(OC)c3)OC2=O)cc1`, for which the growth inhibition in assay [1] was 20.2%; in assay [2], 13.1%; in assay [3], 18.6%; in assay [4], 24.6%; in assay [5], 22.1%; in assay [6], 7.5%.
With `O=C(O)c1cscc1-c1ccccc1`, the growth inhibition in assay [1] is 2.5%; in assay [2] it was -0.05%; in assay [3] it was -6.9%; in assay [4], -19.9%; in assay [5], -12.1%; in assay [6] it was 3.6%.
With `CC(O)c1cc2c(s1)C(=O)c1scc(C(C)O)c1C2=O` (stereo not given), the growth inhibition was 89.8% (active) in assay [1]; 93.1% (active) in assay [2]; 92% (active) in assay [3]; 90.8% (active) in assay [4]; 91.4% (active) in assay [5]; 90.8% (active) in assay [6].
Regarding `CC1(C)OC2OC(CNC(=O)c3ccccc3)C(O)C2O1` (stereo not given), the growth inhibition in assay [1] is -9.05%; in assay [2] it was -4.4%; in assay [3], 3.05%; in assay [4], -3.1%; in assay [5], -10.3%; in assay [6] it was -18.8%.
With `CCCC(/C=N/Nc1ccc([N+](=O)[O-])cc1[N+](=O)[O-])=C\c1ccccc1`, the growth inhibition is -12.1% in assay [1]; -29.2% in assay [2]; 10.6% in assay [3]; -22.9% in assay [4]; 27.1% in assay [5]; -50% in assay [6].
`O=c1[nH]c(Nc2ccc(F)c(Cl)c2)nc2nc[nH]c12`: the growth inhibition in assay [1] is 4.4%; in assay [2], 6.85%; in assay [3], 4.6%; in assay [4], -4.75%; in assay [5], 2.55%; in assay [6], -23.7%.
For the compound `CCCCCCCCCCCC(=O)NC(=S)Nc1ccc(C)c(C)c1`, the growth inhibition in assay [1] was 8.65%; in assay [2], 58.2%; in assay [3] it was 54.6%; in assay [4], -13.6%; in assay [5], 57.5%; in assay [6], 36.9%.
In the case of `COc1ccc2nccc(C)c2c1`, the growth inhibition in assay [1] was -13%; in assay [2], 16.9%; in assay [3], -0.9%; in assay [4] it was -0.9%; in assay [5], 1.5%; in assay [6] it was -0.25%.
For `COC(=O)C12C3C4C1C1C2C3C41C(=O)N(C(C)C)C(C)C` (stereo not given), the growth inhibition in assay [1] was 7.75%; in assay [2], -1.45%; in assay [3], -3.4%; in assay [4], -3.55%; in assay [5], 3.5%; in assay [6], -14%.
Turning to `CC1=CCCCC1O` (stereo not given), the growth inhibition in assay [1] was -7.15%; in assay [2] it was 10.6%; in assay [3], -6.7%; in assay [4] it was 4.55%; in assay [5], 14.1%; in assay [6], -0.6%.
As to `O=C(O)CC1C(=O)OC2C3COC(=O)c4cc(O)c(O)c(O)c4-c4c(cc(O)c(O)c4O)C(=O)OC2C(OC(=O)c2cc(O)c(O)c4c2C1C(O)C(=O)O4)C(OC(=O)c1cc(O)c(O)c(O)c1)O3` (stereo not given), the growth inhibition is 24.4% in assay [1]; 2.8% in assay [2]; 22.4% in assay [3]; 5.15% in assay [4]; 35.5% in assay [5]; -6.15% in assay [6].
For `CC(=O)OCC1=COC(OC(=O)CC(C)(C)OC(C)=O)C2C1=CC(OC(=O)CC(C)C)[C@@]21CO1` (stereo not given in full), the growth inhibition in assay [1] is 14.4%; in assay [2] it was 16.4%; in assay [3], 3.6%; in assay [4], 6.3%; in assay [5] it was 6.75%; in assay [6] it was 9.95%.
`COC(C)CCOC(=O)c1ccc(C(C)C)cc1` (stereo not given): the growth inhibition was 6.45% in assay [1]; 8% in assay [2]; 10.2% in assay [3]; -21.7% in assay [4]; 8.75% in assay [5]; 1.65% in assay [6].
Turning to `CCn1ncc2c1nc(-c1ccccc1)c[n+]2[O-]`, the growth inhibition in assay [1] was 17.1%; in assay [2] it was 4%; in assay [3], -34.5%; in assay [4], -12.4%; in assay [5], -44.9%; in assay [6], -52%.
For the compound `CCOC(=O)CC1(O)C(=O)N(Cc2ccccc2)c2ccccc21` (stereo not given), the growth inhibition in assay [1] is 15.6%; in assay [2], -0.15%; in assay [3], 7.55%; in assay [4], 0.4%; in assay [5] it was 19.8%; in assay [6], -15.1%.
As for `CC(=O)OC1(C(=O)OCC2CCCO2)CCCC1` (stereo not given), the growth inhibition was -9.6% in assay [1]; 5.4% in assay [2]; -3.5% in assay [3]; -9.8% in assay [4]; 25.8% in assay [5]; 6.9% in assay [6].
`Cc1[nH]c(=O)c(C#N)c(C)c1[N+](=O)[O-]`: the growth inhibition was -0.05% in assay [1]; 20.3% in assay [2]; 3.95% in assay [3]; -35.7% in assay [4]; 10.6% in assay [5]; 1.9% in assay [6].
Consider `O=[N+]([O-])c1ccc(-c2nc3ccncc3[nH]2)cc1`, for which the growth inhibition in assay [1] was -22.6%; in assay [2], -7.4%; in assay [3], -15.2%; in assay [4] it was -21.6%; in assay [5] it was -6.85%; in assay [6], -12.6%.
